# Reference: PMC7862700, “An all-to-all approach to the identification of sequence-specific readers for epigenetic DNA modifications on cytosine”
# Tests used:
# Test in all cases: DAPPL (digital affinity profiling via proximity ligation, sequencing); 10 mM Tris-HCl pH 7.5, 50 mM NaCl, 1 mM DTT, 4% glycerol, room temperature, 30 min; GST-TFs on glutathione beads, 16-mer random dsDNA library, 0.1% formaldehyde crosslink after washing; high values mean tight binding
# FEV = target: T1, FEV (Homo sapiens, UniProt Q99581 1-238); conditions: protein: recombinant; tags: N-terminal GST; dsDNA, one strand shown
# T1 sequence: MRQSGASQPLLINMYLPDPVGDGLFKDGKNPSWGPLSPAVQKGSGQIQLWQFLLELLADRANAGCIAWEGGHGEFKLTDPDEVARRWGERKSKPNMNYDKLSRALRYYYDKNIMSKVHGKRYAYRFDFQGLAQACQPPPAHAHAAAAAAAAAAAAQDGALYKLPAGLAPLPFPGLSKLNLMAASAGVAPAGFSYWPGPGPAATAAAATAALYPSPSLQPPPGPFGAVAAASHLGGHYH
# Summary of the method: (§1)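 The binding signal reported is, for every hexamer, its read frequency for a factor over its read frequency for the tag-only sample. Reads came from pools of yeast-expressed, GST-fused human transcription factors on glutathione beads, barcoded with DNA and mixed with that sample, which were incubated with 200 nmole of a random double-stranded 16-mer DNA library in Tris/NaCl/DTT/glycerol buffer at room temperature for 30 min. After washing, the pools were crosslinked with 0.1% formaldehyde, proximity-ligated with BsaI/T4 ligase for 1 h at 37 °C, PCR-amplified and sequenced on an Illumina NextSeq500.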
# ETV5 = ETV5 (Homo sapiens, UniProt P41161 1-510); conditions: protein: recombinant; tags: N-terminal GST; dsDNA, one strand shown
# Summary of the method: as §1
# HSF1 = HSF1 (Homo sapiens, UniProt Q00613 1-529); conditions: protein: recombinant; tags: N-terminal GST; chain copies: 3; dsDNA, one strand shown
# Summary of the method: as §1
# SPIC = target: T2, SPIC (Homo sapiens, UniProt Q8N5J4 1-248); conditions: protein: recombinant; tags: N-terminal GST; dsDNA, one strand shown
# T2 sequence: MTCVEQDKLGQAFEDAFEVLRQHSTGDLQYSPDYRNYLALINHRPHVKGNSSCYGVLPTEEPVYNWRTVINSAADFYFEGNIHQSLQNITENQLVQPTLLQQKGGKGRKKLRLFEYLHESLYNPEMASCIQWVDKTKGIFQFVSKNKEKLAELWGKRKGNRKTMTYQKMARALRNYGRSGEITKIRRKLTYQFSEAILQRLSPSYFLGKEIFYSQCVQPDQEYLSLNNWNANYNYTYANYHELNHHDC
# Summary of the method: as §1
# ELF4 = ELF4 (Homo sapiens, UniProt Q99607 1-663); conditions: protein: recombinant; tags: N-terminal GST; dsDNA, one strand shown
# Summary of the method: as §1
# ELK4 = target: T3, ELK4 (Homo sapiens, UniProt P28324-2 1-405); conditions: protein: recombinant; tags: N-terminal GST; dsDNA, one strand shown
# T3 sequence: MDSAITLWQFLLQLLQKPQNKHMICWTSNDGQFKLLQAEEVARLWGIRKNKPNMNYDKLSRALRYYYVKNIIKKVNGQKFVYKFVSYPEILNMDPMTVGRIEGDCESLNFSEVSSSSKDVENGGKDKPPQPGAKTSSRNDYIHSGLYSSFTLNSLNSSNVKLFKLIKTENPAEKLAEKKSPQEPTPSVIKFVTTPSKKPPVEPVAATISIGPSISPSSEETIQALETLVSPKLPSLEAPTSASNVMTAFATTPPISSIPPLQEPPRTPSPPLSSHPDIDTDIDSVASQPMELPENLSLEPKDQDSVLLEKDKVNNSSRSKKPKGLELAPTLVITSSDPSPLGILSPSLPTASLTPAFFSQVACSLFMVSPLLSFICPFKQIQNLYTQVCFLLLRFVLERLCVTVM
# Summary of the method: as §1
# ETV2 = target: T4, ETV2 (Homo sapiens, UniProt O00321 1-342); conditions: protein: recombinant; tags: N-terminal GST; dsDNA, one strand shown
# T4 sequence: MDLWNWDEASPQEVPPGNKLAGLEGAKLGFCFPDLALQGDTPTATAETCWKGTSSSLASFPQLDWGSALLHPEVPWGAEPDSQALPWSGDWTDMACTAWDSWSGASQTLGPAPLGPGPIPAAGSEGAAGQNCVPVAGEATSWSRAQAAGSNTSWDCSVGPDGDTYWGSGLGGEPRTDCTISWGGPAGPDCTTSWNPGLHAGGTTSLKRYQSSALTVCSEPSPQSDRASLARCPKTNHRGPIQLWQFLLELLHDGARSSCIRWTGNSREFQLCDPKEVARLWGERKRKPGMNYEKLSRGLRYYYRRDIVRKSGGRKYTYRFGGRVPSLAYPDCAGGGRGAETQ
# Summary of the method: as §1
# ELF3 = target: T5, ELF3 (Homo sapiens, UniProt P78545 1-371); conditions: protein: recombinant; tags: N-terminal GST; dsDNA, one strand shown
# T5 sequence: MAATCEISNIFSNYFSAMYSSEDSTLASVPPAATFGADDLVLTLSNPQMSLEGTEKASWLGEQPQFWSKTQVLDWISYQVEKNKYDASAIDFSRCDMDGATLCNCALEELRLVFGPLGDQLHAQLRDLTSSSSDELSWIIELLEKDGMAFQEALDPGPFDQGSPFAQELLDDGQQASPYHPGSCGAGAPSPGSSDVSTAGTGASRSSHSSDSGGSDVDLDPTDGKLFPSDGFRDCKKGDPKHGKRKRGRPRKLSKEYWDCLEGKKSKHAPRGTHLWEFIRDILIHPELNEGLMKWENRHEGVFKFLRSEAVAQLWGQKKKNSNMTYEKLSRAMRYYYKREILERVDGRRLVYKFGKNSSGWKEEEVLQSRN
# Summary of the method: as §1
# CRX = CRX (Homo sapiens, UniProt O43186 1-299); conditions: protein: recombinant; tags: N-terminal GST; dsDNA, one strand shown
# Summary of the method: as §1
# ETV1 = ETV1 (Homo sapiens, UniProt P50549 1-477); conditions: protein: recombinant; tags: N-terminal GST; dsDNA, one strand shown
# Summary of the method: as §1
# ERF = target: T6, ERF (Homo sapiens, UniProt P50548 1-548); conditions: protein: recombinant; tags: N-terminal GST; dsDNA, one strand shown
# T6 sequence: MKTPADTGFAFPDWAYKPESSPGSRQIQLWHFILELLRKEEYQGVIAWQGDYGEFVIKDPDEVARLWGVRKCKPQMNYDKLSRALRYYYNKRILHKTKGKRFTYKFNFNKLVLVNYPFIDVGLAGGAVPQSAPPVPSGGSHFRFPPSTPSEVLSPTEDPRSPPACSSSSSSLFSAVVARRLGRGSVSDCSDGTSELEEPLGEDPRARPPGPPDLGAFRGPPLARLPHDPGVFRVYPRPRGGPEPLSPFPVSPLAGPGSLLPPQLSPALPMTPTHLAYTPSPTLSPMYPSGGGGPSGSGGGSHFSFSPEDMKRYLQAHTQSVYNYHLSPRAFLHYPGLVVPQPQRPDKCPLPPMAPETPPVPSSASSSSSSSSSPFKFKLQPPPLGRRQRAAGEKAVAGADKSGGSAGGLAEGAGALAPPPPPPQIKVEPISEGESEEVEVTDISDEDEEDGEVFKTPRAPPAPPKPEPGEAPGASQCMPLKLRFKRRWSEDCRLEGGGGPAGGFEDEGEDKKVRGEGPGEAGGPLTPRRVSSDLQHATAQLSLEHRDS
# Summary of the method: as §1
# ETV3L = target: T7, ETV3L (Homo sapiens, UniProt Q6ZN32 1-361); conditions: protein: recombinant; tags: N-terminal GST; dsDNA, one strand shown
# T7 sequence: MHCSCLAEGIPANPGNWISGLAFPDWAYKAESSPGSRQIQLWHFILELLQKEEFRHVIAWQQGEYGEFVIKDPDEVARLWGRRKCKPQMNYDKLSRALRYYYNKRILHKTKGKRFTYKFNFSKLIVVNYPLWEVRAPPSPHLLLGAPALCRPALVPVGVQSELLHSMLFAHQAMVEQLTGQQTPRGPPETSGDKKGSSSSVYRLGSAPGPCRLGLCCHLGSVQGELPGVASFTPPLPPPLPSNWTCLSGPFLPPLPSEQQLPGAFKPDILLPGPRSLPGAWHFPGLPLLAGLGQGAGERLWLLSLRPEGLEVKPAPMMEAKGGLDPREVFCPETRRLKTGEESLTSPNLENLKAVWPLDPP
# Summary of the method: as §1
# ETS2 = target: T8, ETS2 (Homo sapiens, UniProt P15036 1-469); conditions: protein: recombinant; tags: N-terminal GST; dsDNA, one strand shown
# T8 sequence: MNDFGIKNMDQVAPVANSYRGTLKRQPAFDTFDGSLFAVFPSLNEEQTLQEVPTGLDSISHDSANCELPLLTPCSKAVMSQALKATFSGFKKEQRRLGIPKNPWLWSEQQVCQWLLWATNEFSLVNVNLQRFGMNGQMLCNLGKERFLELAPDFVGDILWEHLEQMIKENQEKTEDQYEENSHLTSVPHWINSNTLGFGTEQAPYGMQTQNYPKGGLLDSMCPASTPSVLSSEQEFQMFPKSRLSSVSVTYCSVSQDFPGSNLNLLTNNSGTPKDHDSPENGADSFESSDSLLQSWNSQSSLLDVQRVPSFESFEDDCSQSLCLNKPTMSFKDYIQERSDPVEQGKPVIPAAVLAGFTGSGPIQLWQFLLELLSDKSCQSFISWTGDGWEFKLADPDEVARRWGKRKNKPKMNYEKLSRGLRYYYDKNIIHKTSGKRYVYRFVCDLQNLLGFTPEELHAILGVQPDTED
# Summary of the method: as §1
# SPDEF = target: T9, SPDEF (Homo sapiens, UniProt O95238 1-335); conditions: protein: recombinant; tags: N-terminal GST; dsDNA, one strand shown
# T9 sequence: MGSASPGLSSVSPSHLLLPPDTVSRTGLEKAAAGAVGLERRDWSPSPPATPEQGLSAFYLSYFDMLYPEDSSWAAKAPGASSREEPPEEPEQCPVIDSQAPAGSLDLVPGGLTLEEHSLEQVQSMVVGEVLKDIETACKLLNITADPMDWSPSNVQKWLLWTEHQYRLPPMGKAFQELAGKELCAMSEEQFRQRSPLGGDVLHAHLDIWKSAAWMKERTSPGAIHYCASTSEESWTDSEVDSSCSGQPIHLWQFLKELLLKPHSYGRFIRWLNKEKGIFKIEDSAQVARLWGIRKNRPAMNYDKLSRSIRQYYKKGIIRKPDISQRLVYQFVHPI
# Summary of the method: as §1
# ETV7 = target: T10, ETV7 (Homo sapiens, UniProt Q9Y603 1-341); conditions: protein: recombinant; tags: N-terminal GST; dsDNA, one strand shown
# T10 sequence: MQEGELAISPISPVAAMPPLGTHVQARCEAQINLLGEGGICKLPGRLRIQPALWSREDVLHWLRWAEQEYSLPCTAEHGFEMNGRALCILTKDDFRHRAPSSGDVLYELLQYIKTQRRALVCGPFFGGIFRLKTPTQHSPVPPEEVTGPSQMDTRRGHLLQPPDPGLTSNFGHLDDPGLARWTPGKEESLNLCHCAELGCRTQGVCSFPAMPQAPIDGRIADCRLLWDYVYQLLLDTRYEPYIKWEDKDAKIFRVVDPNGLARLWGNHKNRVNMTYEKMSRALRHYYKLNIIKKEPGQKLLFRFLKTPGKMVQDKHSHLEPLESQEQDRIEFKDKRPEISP
# Summary of the method: as §1
# ELF5 = target: T11, ELF5 (Homo sapiens, UniProt Q9UKW6-2 1-255); conditions: protein: recombinant; tags: N-terminal GST; dsDNA, one strand shown
# T11 sequence: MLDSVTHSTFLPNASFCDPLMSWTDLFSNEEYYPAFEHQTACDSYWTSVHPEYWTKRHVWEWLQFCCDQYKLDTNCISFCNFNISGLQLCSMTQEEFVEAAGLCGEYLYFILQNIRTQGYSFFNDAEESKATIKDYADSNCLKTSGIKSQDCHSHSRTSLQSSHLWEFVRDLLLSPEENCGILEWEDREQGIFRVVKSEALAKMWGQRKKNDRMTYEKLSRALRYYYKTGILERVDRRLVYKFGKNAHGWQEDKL
# Summary of the method: as §1
# ETV3 = target: T12, ETV3 (Homo sapiens, UniProt P41162-2 1-143); conditions: protein: recombinant; tags: N-terminal GST; dsDNA, one strand shown
# T12 sequence: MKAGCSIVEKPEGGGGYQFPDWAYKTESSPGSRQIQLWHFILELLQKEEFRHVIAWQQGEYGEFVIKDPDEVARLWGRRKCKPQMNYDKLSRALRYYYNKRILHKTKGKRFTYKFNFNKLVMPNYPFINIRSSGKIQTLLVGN
# Summary of the method: as §1
# ETV6 = ETV6 (Homo sapiens, UniProt P41212 1-452); conditions: protein: recombinant; tags: N-terminal GST; dsDNA, one strand shown
# Summary of the method: as §1
# Chain of ETV5 (P41161 whole entry): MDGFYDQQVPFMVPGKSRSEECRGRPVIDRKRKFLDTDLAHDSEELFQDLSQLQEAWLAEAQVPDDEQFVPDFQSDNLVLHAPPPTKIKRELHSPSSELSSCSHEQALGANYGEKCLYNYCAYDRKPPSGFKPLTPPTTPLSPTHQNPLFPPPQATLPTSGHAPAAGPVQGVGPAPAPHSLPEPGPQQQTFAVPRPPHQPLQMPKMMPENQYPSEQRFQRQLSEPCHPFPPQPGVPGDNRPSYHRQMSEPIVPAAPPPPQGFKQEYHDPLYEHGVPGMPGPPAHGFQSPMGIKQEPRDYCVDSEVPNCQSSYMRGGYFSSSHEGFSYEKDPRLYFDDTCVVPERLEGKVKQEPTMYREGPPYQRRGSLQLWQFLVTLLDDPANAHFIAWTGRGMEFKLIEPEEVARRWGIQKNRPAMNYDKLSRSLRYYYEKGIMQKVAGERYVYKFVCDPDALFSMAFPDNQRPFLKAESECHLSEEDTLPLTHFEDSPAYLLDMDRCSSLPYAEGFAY
# Chain of CRX (O43186 whole entry): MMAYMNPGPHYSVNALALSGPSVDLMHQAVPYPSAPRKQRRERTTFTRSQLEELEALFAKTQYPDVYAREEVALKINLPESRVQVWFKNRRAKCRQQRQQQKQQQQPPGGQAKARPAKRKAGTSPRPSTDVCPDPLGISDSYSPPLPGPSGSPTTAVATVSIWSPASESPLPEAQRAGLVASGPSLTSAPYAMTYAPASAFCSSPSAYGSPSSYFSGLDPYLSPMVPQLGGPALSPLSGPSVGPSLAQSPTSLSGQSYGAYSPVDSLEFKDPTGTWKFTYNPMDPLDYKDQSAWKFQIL
# Chain of ETV6 (P41212 whole entry): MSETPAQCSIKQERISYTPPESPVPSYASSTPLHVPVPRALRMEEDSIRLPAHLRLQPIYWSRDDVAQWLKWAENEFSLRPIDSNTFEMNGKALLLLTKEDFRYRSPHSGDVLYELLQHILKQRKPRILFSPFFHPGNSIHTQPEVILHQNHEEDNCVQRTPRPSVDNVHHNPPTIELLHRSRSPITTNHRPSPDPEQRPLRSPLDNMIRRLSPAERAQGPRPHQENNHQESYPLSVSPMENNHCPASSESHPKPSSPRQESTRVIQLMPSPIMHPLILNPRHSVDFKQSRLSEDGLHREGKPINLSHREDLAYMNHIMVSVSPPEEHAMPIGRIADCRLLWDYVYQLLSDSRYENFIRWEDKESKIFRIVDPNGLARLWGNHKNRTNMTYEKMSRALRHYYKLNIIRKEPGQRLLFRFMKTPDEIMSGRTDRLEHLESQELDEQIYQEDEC
# Chain of HSF1 (Q00613 whole entry): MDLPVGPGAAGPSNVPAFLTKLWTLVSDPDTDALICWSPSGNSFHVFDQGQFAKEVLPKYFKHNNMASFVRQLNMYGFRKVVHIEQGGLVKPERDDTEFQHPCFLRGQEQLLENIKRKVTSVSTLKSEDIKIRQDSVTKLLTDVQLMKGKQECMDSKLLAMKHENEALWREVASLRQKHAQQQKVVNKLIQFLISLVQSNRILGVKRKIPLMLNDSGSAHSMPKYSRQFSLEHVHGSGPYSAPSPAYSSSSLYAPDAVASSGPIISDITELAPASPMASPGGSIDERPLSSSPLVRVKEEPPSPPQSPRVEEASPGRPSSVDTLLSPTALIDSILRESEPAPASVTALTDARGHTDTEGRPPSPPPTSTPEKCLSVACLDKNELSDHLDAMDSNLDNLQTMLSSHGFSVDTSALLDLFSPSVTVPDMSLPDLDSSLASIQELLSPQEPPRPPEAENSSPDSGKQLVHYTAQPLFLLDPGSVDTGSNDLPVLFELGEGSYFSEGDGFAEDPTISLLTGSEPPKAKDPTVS
# Chain of ELF4 (Q99607 whole entry): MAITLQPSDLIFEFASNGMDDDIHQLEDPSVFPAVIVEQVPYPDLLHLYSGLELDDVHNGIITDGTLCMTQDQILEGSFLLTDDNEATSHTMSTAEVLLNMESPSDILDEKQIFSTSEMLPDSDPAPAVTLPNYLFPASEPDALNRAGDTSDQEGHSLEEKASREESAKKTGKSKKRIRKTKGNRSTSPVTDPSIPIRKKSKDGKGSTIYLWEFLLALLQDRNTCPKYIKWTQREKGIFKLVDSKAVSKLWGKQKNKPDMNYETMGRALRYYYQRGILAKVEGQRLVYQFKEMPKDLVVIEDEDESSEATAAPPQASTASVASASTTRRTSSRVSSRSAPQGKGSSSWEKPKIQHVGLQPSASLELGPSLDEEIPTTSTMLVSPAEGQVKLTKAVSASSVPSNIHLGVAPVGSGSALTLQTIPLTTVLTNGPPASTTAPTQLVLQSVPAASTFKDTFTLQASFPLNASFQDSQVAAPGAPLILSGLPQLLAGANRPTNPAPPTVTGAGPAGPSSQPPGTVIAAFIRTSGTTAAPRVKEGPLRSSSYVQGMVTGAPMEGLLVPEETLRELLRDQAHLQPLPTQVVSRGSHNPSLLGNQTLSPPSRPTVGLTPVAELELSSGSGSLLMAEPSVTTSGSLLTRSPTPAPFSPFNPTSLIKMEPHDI
# Chain of ETV1 (P50549 whole entry): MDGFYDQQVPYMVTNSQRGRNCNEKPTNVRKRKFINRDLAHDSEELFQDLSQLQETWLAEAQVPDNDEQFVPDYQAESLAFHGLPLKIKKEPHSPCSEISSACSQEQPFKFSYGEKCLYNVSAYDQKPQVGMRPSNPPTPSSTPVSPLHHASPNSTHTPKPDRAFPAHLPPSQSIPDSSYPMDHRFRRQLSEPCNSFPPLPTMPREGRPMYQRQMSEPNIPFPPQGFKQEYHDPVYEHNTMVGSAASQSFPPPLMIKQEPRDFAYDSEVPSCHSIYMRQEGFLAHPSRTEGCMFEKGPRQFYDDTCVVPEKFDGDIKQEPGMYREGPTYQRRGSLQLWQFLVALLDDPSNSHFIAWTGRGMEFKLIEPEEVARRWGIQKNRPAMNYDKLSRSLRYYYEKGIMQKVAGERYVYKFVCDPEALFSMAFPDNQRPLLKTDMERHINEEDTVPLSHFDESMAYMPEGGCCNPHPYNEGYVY
sequence,measurement,setting,value
AAATCC,binding signal,FEV,"2.56 fold enrichment (6-mer frequency, TF over GST control)"
same,binding signal,ETV5,"1.64 fold enrichment (6-mer frequency, TF over GST control)"
same,binding signal,HSF1,"1.9 fold enrichment (6-mer frequency, TF over GST control)"
same,binding signal,SPIC,"1.5 fold enrichment (6-mer frequency, TF over GST control)"
same,binding signal,ELF4,"1.51 fold enrichment (6-mer frequency, TF over GST control)"
same,binding signal,ELK4,"1.47 fold enrichment (6-mer frequency, TF over GST control)"
same,binding signal,ETV2,"1.45 fold enrichment (6-mer frequency, TF over GST control)"
same,binding signal,ELF3,"1.34 fold enrichment (6-mer frequency, TF over GST control)"
same,binding signal,CRX,"2.53 fold enrichment (6-mer frequency, TF over GST control)"
same,binding signal,ETV1,"1.58 fold enrichment (6-mer frequency, TF over GST control)"
same,binding signal,ERF,"1.48 fold enrichment (6-mer frequency, TF over GST control)"
same,binding signal,ETV3L,"1.47 fold enrichment (6-mer frequency, TF over GST control)"
same,binding signal,ETS2,"1.62 fold enrichment (6-mer frequency, TF over GST control)"
same,binding signal,SPDEF,"2.08 fold enrichment (6-mer frequency, TF over GST control)"
same,binding signal,ETV7,"1.61 fold enrichment (6-mer frequency, TF over GST control)"
same,binding signal,ELF5,"1.75 fold enrichment (6-mer frequency, TF over GST control)"
same,binding signal,ETV3,"1.49 fold enrichment (6-mer frequency, TF over GST control)"
same,binding signal,ETV6,"1.6 fold enrichment (6-mer frequency, TF over GST control)"
